# Source: PMC10163288
# Only a sample is shown. The hit rate among all sequences tested is not known here. A number with no mark means an inactive call.
# B1: il2ra_site2_2erj_normal_mot_HHH_b1_07741_000000192_0001_1_20_H_._9b1ece5d1ebc94355a99c96473898622_0001_1_af2_0001_0000300001_0000001_0 (protein)
# chain: DQEEFLRRAARENPETFIRYAELLAKDAGNPELLKLVEELKEEVEKGEIPPEEAAELVVEVLEEL
# B2: il2ra_site2_2erj_sap_23_mot_HHH_b1_06697_000000025_0001_41_54_H_._HHH_b2_03690_0001_0000400021_0000001_0_0001 (protein)
# chain: SSSSDYEERVKELLEELRELLEEGDEEKFEELVFEVSQLIFENNDFELFAELTEIFEEFIRSSSS
# B3: il2ra_site1_2b5i_normal_mot_HHH_b2_04910_000000118_0001_1_19_H_._HHH_b1_05884_0001_0000500029_0000001_0 (protein)
# chain: SSSSSEETRELQELFREADELDRRGNEEEAEEVLREAIELARQAGSRSMLKMLESALKELGSSSS
# B4: il2ra_site1_3nfp_normal_mot_HHH_b1_05523_000000027_0001_1_19_H_._HHH_b1_07881_af2_0001_0000100003_0000001_0_af2pred_0001_af2pred_1 (protein)
# chain: SSSSTEVSRRVLELIEEALELAQNGNPEEAEEVLREALKLAEEAGNESTARFIRKALEQSSSSSS
# B5: il2ra_site1_3nfp_sap_10_mot_cc4219192d8ccd35c40e7b68f9a57604_0001_af2_000000124_0001_16_32_H_._HHH_b2_07250_0001_0000100001_0000001_0_0001 (protein)
# chain: SSSSSEIEEEVRELLEEAEQLLKEGDWEEAAKVVEEAMKLASQANDDELDQLIMEWVRKLSSSSS
# B6: il2ra_site1_3nfp_sap_18_mot_HHH_b2_03549_000000219_0001_1_18_H_._HHH_b1_06169_0001_0000200013_0000001_0_0001 (protein)
# chain: NDERVASKLVEEAARSAGVDEVEVSVSNGTLHVEVSGGDRAARRVEEAAKQIAEWLGVEVEVTFE
# B7: il2ra_site1_3nfp_normal_mot_HHH_b1_01231_af2_000000170_0001_1_16_H_._HHH_b1_02076_0001_0000200037_0000001_0_af2pred_0001_af2pred_1_swapped (protein)
# chain: SSSSSSREELELKERVLRLLARIRDPEEARRVLEEAEELAKELGDERLLEELEKLLKRLGSSSSS
# B8: il2ra_site2_3nfp_sap_21_mot_HHH_b1_06577_af2_000000152_0001_20_36_H_._HHH_b2_07686_0001_0000600063_0000001_0_0001 (protein)
# chain: SSSSDEDEERVEKLIEEIERLLEEGDRDEAARLLLEATELAARINNDELARKLLELFLKIQSSSS
# B9: il2ra_site2_3nfp_normal_mot_HHH_b1_03851_000000147_0001_21_38_H_._HHH_b1_04525_0001_0000600036_0000001_0 (protein)
# chain: SSSSDEERREARELFEELQELLEENDKHAVFEVLMELFELAARTGDEEAARLVLEIYAQLRSSSS
# B10: il2ra_site2_2erj_sap_10_mot_HHH_b1_08207_af2_000000250_0001_43_57_H_._HHH_b2_03076_0001_0000100015_0000001_0_0001 (protein)
# chain: SSSSDWLHRLYELANRITELASRGNPEEAREVLEELQELAEEANSDNAKWVAEALEKHLNSSSSS
# B11: il2ra_site2_3nfp_sap_16_mot_HHH_b1_03316_000000041_0001_39_56_H_._702997820559c2f17efcc64b63c1c749_0001_1_0001_0000200016_0000001_0_0001_af2pred_0001_1_af2pred_ … (protein)
# chain: DSEKELFKEALEEGDPALIDAVALAIALAERGKPPEEIEKSVERWLRAQGVPPEEIEEILELLRK
# B12: il2ra_site2_3nfp_normal_mot_HHH_b2_01406_000000272_0001_41_55_H_._HHH_b2_00362_0001_0000600032_0000001_0 (protein)
# chain: SSSSSDEEEEELEERLEKALEEGDKHLAAQLAAELSELLARLNDPETAVRLAVKVLEFVLSSSSS
# B13: il2ra_site2_3nfp_sap_26_mot_HHH_b1_07277_000000260_0001_23_39_H_._HHH_eva_0486_af2_0001_0000400016_0000001_0_0001 (protein)
# chain: SAELARRIVELVRRGDPVAEALFALLADVAYKGDPELERLLEEALEALERGNPEEAEEIVRKALK
# B14: il2ra_site1_2b5i_sap_17_mot_143f78fc0439b137266e145e81963a82_0001_1_af2_000000250_0001_37_51_H_._2548690152cc24afdf538b66510d0e06_0001_0001_0000200012_0000001_0 … (protein)
# chain: SSSSDEKYDEVERLFKKALELRRAGKKEEAKEVLEEALKIAEEAKDEKLVEELKRFLELLSSSSS
# B15: il2ra_site2_2erj_normal_mot_HHH_b1_00210_af2_000000043_0001_43_57_H_._HHH_b1_00702_0001_0000100006_0000001_0 (protein)
# chain: SSSSDREEVEELLKELEEAYEEGDEEKFEELASRASVLIFQIGDFELWSELAELFAKLNKSSSSS
# B16: il2ra_site1_2b5i_normal_mot_HHH_b1_08745_af2_000000166_0001_39_57_H_._HHH_b1_02799_0001_0000100008_0000001_0_af2pred_dldesign_0_af2pred (protein)
# chain: SSSSSPEGKEVLRLLEEAEAALKAGDEAGARALLEKALEIAKKAKSNLFVKFVEAALKALESSSS
# B17: il2ra_site1_1z92_sap_15_mot_HHH_b2_05498_000000253_0001_19_35_H_._HHH_b1_00069_0001_0001500068_0000001_0_0001_af2pred_0001_af2pred_1 (protein)
# chain: SEEEEHIRELIEQIPDPELAEAIKKDFEQALERGIPPERVVRALLRAARLDGDPHAEELLEKALR
# B18: il2ra_site1_2b5i_sap_11_mot_HHH_b1_06900_af2_000000048_0001_21_36_H_._a1725d017d863e7f4c76c21e96fab134_0001_1_af2_0001_0000100009_0000001_0_0001_af2pred_0001_af … (protein)
# chain: SSSSSTLAQKAAELLEEANEADRNGDPEEARKLLEEAEKIAEEAGSKSLLRSIRVALEQLSSSSS
# B19: il2ra_site1_1z92_sap_14_mot_HHH_b1_05862_af2_000000270_0001_22_38_H_._HHH_b1_06212_0001_0000200007_0000001_0_0001_af2pred_0001_af2pred_1 (protein)
# chain: SSSSSDLEELIEEIARELAEENNDEDLREELEKAAERLKKLGTSHERARKILEKLVKAARSSSSS
# B20: il2ra_site2_3nfp_normal_mot_HHH_b2_07840_000000026_0001_18_34_H_._HHH_b1_00954_0001_0000200021_0000001_0 (protein)
# chain: SSSSDLEERLRELLEELEELVKEGDEERFREVAREVIQLVYENNDHEAFAKLADLLYLIESSSSS
# B21: il2ra_site1_1z92_normal_mot_c9a8daa1dfea21d1414aecde54be4f54_0001_1_af2_000000024_0001_32_46_H_._15f70e71ac3214bf43105af5abf4654e_0001_1_af2_0001_0000300029_000 … (protein)
# chain: DEEAARKDLEFALKQGIPPRSVVRAVLLALEHELGDPEEALEVIERAIKLLNDPELEEVVEKLKP
# B22: il2ra_site1_2b5i_sap_21_mot_HHH_b2_08159_000000245_0001_1_21_H_._8ad9ac091cb40d3f9ee7ab2e9a3a3379_0001_0001_0000400039_0000001_0_0001_af2pred_0001_af2pred_1 (protein)
# chain: SSSSSELLEEAFELLEEADELAKKGNDEEAEKVLREAEELLEKAGNPSLLRLVRAALRLTSSSSS
# Target: il2ra, P01589
# Test: yeast display titration
# Chain of il2ra, P01589 (P01589 whole entry): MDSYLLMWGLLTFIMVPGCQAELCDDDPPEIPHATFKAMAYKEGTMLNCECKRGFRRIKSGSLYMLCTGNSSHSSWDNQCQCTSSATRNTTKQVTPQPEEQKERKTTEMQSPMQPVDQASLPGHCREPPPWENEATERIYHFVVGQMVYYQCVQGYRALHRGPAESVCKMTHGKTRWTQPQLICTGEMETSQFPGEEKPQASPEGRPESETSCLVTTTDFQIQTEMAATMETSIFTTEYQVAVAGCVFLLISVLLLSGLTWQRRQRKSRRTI
row,Binder,apparent Kd
1,B1,no binding seen
2,B2,no binding seen
3,B3,no binding seen
4,B4,no binding seen
5,B5,no binding seen
6,B6,no binding seen
7,B7,no binding seen
8,B8,no binding seen
9,B9,no binding seen
10,B10,no binding seen
11,B11,no binding seen
12,B12,no binding seen
13,B13,no binding seen
14,B14,no binding seen
15,B15,no binding seen
16,B16,no binding seen
17,B17,no binding seen
18,B18,no binding seen
19,B19,no binding seen
20,B20,no binding seen
21,B21,no binding seen
22,B22,no binding seen
